Laboratory results reported in PubChem BioAssay (Tox21).
Values without a mark were called inactive. Inconclusive results are not listed. Entries that show only a call come without a potency. Calls of active or inactive are those of the source. Unless noted, calls follow the shape of the full dose curve.

Legend:
[1] = Nuclear factor erythroid 2-related factor 2/antioxidant responsive element (Nrf2/ARE) small molecule agonists: qHTS cell viability counter screen in human keratinocytes (AID 1919968; active = well fitted curve in the direction sought with a large enough effect in the repeat runs; an effect the other way counts as inactive or inconclusive; also: nearly all actives have a fitted effect of over 55% in size)
Outline: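 Cytotoxicity was multiplexed with the Nrf2/ARE luciferase assay in the same wells. Stably transfected HaCaT keratinocytes were treated with test compounds for 23 h at 37 C. Cell viability was then measured by CellTiter-Fluor fluorescence.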

[2] = target: Gonadotropin-releasing hormone receptor (Homo sapiens) (UniProt P30968); test: Human gonadotropin-releasing hormone receptor (GnRHR) small molecule agonists, calcium flux assay in GnRHR-HEK293 cells (AID 1920063); also: nearly all actives have a fitted effect of over 35% in size
Outline: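 Agonist activity was measured as intracellular calcium flux in HEK293 cells engineered to stably express human GnRHR. After dye loading for 1 hour at 37 C, compounds in DMSO were added and fluorescence was followed for 3 minutes.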

[3] = target: KiSS-1 receptor (Homo sapiens) (UniProt Q969F8); test: Human kisspeptin (KISS1R) small molecule agonists, calcium flux assay in KISS1R-HEK293 cells (AID 1920064; active = well fitted curve in the direction sought with a large enough effect in the repeat runs; an effect the other way counts as inactive or inconclusive)
Outline: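 Agonist activity is monitored as intracellular calcium rise in engineered HEK293 cells carrying human KISS1R. Cells are dye-loaded for 1 h at 37 C before compound addition, and fluorescence is recorded for 3 min.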

[4] = G protein-coupled receptor (GPCR) small molecule agonists, calcium flux assay: HEK293 wild type cell line counter screen (AID 1920065)
Outline: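 Seed cells, incubate 18 h (37 C, 5% CO2); add calcium dye, 1 h at 37 C; pin-transfer compounds, ATP control or DMSO; read fluorescence 480/540 nm each second for 3 min.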

[5] = p53 small molecule agonists, cell-based qHTS assay with human liver microsomes (AID 1963577)
Outline: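 p53RE-bla reporter cells were pre-incubated 5 h at 37 C, then treated with compounds plus human liver microsomes (0.5 mg/mL final) and NADPH (0.5 mg/mL final) for 16 h at 37 C. Beta-lactamase activity was read by LiveBLAzer fluorescence after 2 h at room temperature.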

[6] = p53 small molecule agonists, cell-based qHTS assay with rat liver microsomes (AID 1963578)
Outline: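 p53RE-bla cells were exposed to compounds together with rat liver microsomes (0.5 mg/mL final) and NADPH (0.5 mg/mL final) for 16 h at 37 C, then read by LiveBLAzer beta-lactamase fluorescence after 2 h at room temperature.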

[7] = p53 small molecule agonists, cell-based qHTS assay with human liver microsomes: qHTS cell viability counter screen (AID 1963579); also: nearly all actives have a fitted effect of over 45% in size
Outline: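 p53RE-bla cells (4,000/well) were pre-incubated 5 h at 37 C, then given compounds in DMSO plus human liver microsomes (0.5 mg/mL final) and NADPH (0.5 mg/mL final) for 16 h at 37 C. Viability was read by CellTiter-Glo luminescence.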

[8] = p53 small molecule agonists, cell-based qHTS assay with rat liver microsomes: qHTS cell viability counter screen (AID 1963580); also: nearly all actives have a fitted effect of over 45% in size
Outline: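 Luminescent ATP readout (CellTiter-Glo, 30 min at room temperature) reports viability of p53RE-bla HCT-116 cells after 16 h at 37 C with test compounds under metabolic activation by rat liver microsomes and NADPH at 0.5 mg/mL final each.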

[9] = p53 small molecule agonists, cell-based qHTS assay: qHTS cell viability counter screen (AID 1963581); also: nearly all actives have a fitted effect of over 45% in size
Outline: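 Viability was counter-screened in parallel with the p53 agonist reporter by measuring intracellular ATP luminescence in the same HCT-116 p53RE-bla wells after 16 h compound treatment at 37 C.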

[10] = target: 5-hydroxytryptamine receptor 2A (Homo sapiens) (UniProt P28223); test: 5-hydroxytryptamine receptor 2A (HTR2A) small molecule antagonists, cell-based qHTS assay (AID 1963586); also: nearly all actives have a fitted effect of over 45% in size
Outline: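 CHO cells stably expressing human HTR2A were plated for 18 h at 37 C, then loaded with calcium dye for 1 h. Compounds were preincubated 5 min at room temperature before DOI (4 nM solution) was added. Kinetic fluorescence was read for 3 min.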

[11] = target: 5-hydroxytryptamine receptor 2A (Homo sapiens) (UniProt P28223); test: 5-hydroxytryptamine receptor 2A (HTR2A) small molecule agonists, cell-based qHTS assay (AID 1963587); also: nearly all actives have a fitted effect of over 30% in size; also: potency is read from the fitted curve at half-maximal effect
Outline: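 HTR2A-CHO cells, plated 18 h at 37 C/5% CO2, dye-loaded 1 h at 37 C; compounds in DMSO added by pin tool (agonist mode). Intracellular calcium flux read as kinetic fluorescence on FDSS over 2 min at 1 s intervals.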

[12] = target: Muscarinic acetylcholine receptor M1 (Homo sapiens) (UniProt P11229); test: Cholinergic receptor muscarinic 1 (CHRM1) small molecule antagonists, cell-based qHTS assay (AID 1963588); also: nearly all actives have a fitted effect of over 40% in size
Outline: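 Compounds were tested at 15 concentrations in three independent runs. Dye-loaded CHRM1-CHO cells were exposed 5 min at room temperature before stimulation by acetylcholine added at 50nM. Intracellular calcium was read kinetically on FDSS for 3 min.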

[13] = target: Muscarinic acetylcholine receptor M1 (Homo sapiens) (UniProt P11229); test: Cholinergic receptor muscarinic 1 (CHRM1) small molecule agonists, cell-based qHTS assay (AID 1963589); also: nearly all actives have a fitted effect of over 35% in size
Outline: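 Cells were plated and incubated 18 h at 37 C/5% CO2, loaded with calcium dye for 1 h at 37 C, then treated with compounds in DMSO. Fluorescence was recorded kinetically at 1 sec intervals.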

[14] = target: D(2) dopamine receptor (Homo sapiens) (UniProt P14416); test: Dopamine D2 receptor (DRD2) small molecule agonists, cell-based qHTS assay (AID 1963594); also: nearly all actives have a fitted effect of over 35% in size
Outline: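 HEK293 cells stably expressing DRD2 were cultured 24 h at 37 C, then given Ro20-1724 (0.1 mM final) and compounds for 10 min at room temperature. NKH477 (200nM) was then added for 30 min. cAMP was read by HTRF.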

[15] = target: D(2) dopamine receptor (Homo sapiens) (UniProt P14416); test: Dopamine D2 receptor (DRD2) small molecule antagonists, cell-based qHTS assay (AID 1963595; active = well fitted inhibition curve with a large enough effect in the signal ratio in the repeat runs, with a control signal flat; the % refers to the signal ratio)
Outline: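 HEK293 cells stably expressing DRD2 were preincubated with 0.1 mM Ro20-1724, then with compound for 10 min at room temperature. Cells were stimulated with 200 nM NKH477 plus 12 nM quinpirole for 30 min, and cAMP was read by HTRF.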

[16] = p53 small molecule agonists, cell-based qHTS assay (AID 1963582; active = well fitted activation curve with a large enough effect in the signal ratio in the repeat runs, not every such curve was filed as active; the % refers to the signal ratio)
Outline: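 Cells carrying a p53-responsive bla reporter are treated with test compounds for 16 h at 37 C; beta-lactamase activity is then detected with LiveBLAzer B/G FRET substrate after 2 h at room temperature.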

[17] = cAMP Responsive Elements (CRE) small molecule antagonists, cell-based qHTS assay (AID 1963591; active = well fitted inhibition curve with a large enough effect in the signal ratio in the repeat runs, not every such curve was filed as active; the % refers to the signal ratio)
Outline: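 Cells (CRE-bla HEK 293T, DMEM with 10% dialyzed FBS and 25 mM HEPES) are seeded and incubated 18 h. Compounds are added with NKH477 agonist at 0.25 uM final for 3 h, then FRET substrate for 2 h.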

[18] = target: Beta-2 adrenergic receptor (Homo sapiens) (UniProt P07550); test: Adrenergic beta2 receptor (ADRB2) small molecule antagonists, cell-based qHTS assay (AID 1963592); also: series mostly up to about 92 µM; nearly all actives have a fitted effect of over 50% in size
Outline: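 Assay format: CHO-ADRB2 cells, 18-20hr seeding at 37C/5% CO2, then compound plus 1nM isoproterenol agonist mix for 0.5hr RT. Homogeneous time-resolved fluorescence cAMP detection after 1hr, expressed as 665/615 nm ratio.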

[19] = cAMP Responsive Elements (CRE) small molecule agonists, cell-based qHTS assay (AID 1963590)
Outline: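 Cells carrying a CRE-driven beta-lactamase reporter (HEK 293T) are seeded, incubated overnight (18 h), and treated with test compounds for 3 h at 37 C; reporter activity is then detected with a FRET substrate after 2 h at room temperature.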

[20] = target: Beta-2 adrenergic receptor (Homo sapiens) (UniProt P07550); test: Adrenergic beta2 receptor (ADRB2) small molecule agonists, cell-based qHTS assay (AID 1963593);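 also: CHO cells stably overexpressing human ADRB2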
Outline: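 CHO cells stably over-expressing ADRB2 were plated overnight at 37C, then dosed with compounds plus a stimulation mix containing 100uM IBMX and 25uM Ro-20-1724 for 0.5hr at room temperature. cAMP was measured by HTRF competition, 1hr.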

Sequence of KiSS-1 receptor (Homo sapiens) (Q969F8 whole entry, looked up): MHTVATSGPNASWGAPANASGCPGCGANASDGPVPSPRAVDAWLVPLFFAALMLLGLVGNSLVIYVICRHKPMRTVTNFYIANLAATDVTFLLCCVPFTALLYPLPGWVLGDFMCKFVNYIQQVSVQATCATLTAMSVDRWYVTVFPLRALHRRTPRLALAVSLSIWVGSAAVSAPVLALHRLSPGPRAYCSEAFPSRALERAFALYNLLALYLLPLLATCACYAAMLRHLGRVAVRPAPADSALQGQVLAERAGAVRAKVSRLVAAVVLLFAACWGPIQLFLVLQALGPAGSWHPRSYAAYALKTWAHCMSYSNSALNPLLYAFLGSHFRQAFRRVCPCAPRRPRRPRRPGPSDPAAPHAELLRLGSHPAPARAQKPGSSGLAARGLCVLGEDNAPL
Sequence of 5-hydroxytryptamine receptor 2A (Homo sapiens) (P28223 whole entry, looked up): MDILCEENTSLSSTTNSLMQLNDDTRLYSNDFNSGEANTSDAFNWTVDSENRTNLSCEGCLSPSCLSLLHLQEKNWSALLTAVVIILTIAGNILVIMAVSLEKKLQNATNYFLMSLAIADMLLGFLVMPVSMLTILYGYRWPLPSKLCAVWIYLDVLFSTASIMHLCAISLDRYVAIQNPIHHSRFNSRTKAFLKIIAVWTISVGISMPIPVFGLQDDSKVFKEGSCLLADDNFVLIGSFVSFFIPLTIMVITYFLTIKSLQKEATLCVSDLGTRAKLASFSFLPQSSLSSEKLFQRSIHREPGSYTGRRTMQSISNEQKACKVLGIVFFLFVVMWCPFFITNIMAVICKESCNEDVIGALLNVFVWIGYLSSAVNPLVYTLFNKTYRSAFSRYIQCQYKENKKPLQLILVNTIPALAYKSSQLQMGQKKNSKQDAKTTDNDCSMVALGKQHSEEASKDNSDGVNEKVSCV
Sequence of D(2) dopamine receptor (Homo sapiens) (P14416 whole entry, looked up): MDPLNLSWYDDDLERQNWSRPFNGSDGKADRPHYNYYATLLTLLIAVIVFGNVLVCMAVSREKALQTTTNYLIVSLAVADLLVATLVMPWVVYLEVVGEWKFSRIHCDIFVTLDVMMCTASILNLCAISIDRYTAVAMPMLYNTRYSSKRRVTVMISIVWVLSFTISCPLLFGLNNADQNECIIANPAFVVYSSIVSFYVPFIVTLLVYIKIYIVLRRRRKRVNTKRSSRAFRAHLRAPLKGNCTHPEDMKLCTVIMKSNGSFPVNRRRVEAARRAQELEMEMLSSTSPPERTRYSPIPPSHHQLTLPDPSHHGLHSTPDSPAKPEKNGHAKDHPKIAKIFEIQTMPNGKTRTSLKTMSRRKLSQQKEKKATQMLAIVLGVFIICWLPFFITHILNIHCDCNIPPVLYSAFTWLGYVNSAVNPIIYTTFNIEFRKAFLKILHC
Sequence of Beta-2 adrenergic receptor (Homo sapiens) (P07550 whole entry, looked up): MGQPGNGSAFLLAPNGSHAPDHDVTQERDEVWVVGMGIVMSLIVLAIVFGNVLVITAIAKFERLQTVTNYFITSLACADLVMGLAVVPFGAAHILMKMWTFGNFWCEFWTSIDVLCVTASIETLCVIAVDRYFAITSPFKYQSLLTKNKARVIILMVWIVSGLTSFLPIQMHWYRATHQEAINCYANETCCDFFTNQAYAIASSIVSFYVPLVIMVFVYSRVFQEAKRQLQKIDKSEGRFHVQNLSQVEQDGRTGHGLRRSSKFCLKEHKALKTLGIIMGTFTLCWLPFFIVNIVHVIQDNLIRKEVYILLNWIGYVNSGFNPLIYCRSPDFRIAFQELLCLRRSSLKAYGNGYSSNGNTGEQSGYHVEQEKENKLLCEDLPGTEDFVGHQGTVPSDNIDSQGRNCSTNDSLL
Sequence of Gonadotropin-releasing hormone receptor (Homo sapiens) (P30968 whole entry, looked up): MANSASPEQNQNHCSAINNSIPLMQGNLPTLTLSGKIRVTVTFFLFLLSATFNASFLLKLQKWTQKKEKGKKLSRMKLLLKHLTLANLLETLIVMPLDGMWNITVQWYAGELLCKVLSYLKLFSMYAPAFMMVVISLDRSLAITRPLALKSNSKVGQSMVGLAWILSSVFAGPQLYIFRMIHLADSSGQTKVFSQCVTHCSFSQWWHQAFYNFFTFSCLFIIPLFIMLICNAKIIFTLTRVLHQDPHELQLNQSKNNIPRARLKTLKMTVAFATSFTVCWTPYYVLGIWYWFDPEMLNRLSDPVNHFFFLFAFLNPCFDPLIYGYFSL
Sequence of Muscarinic acetylcholine receptor M1 (Homo sapiens) (P11229 whole entry, looked up): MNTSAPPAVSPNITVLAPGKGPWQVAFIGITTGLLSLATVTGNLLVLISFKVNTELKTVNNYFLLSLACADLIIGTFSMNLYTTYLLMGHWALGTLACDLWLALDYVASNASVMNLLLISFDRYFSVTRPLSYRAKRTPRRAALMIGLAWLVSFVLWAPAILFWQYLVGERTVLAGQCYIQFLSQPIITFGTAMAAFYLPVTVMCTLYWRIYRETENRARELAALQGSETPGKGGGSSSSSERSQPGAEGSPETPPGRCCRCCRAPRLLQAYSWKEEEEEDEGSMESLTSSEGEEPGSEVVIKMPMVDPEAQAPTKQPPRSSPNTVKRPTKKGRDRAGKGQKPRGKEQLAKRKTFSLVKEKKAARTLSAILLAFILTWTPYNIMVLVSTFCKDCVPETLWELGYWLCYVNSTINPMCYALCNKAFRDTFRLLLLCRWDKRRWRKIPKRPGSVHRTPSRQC

Compound | Potency [1] | Potency [2] | outcome [3] | outcome [4] | Potency [5] | Potency [6] | Potency [7] | Potency [8] | Potency [9] | Potency [10] | Potency [11] | Potency [12] | Potency [13] | Potency [14] | Potency [15] | Potency [16] | Potency [17] | Potency [18] | Potency [19] | Potency [20]
Cc1nc(-c2ccc(OCC(C)C)c(C#N)c2)sc1C(=O)O | inactive | inactive | inactive | inactive | inactive | inactive | inactive | inactive | inactive | inactive | inactive | inactive | inactive | inactive | inactive | – | – | – | – | –
CCCCCCCCC(=O)Cl | inactive | inactive | inactive | inactive | inactive | inactive | – | inactive | inactive | inactive | inactive | inactive | inactive | inactive | inactive | inactive | inactive | inactive | – | –
O=C=Nc1cccc(C(F)(F)F)c1 | inactive | inactive | inactive | inactive | inactive | inactive | inactive | inactive | inactive | – | inactive | inactive | inactive | inactive | inactive | – | inactive | inactive | inactive | –
c1ccc(CCNc2nc(-c3ccccc3)cs2)cc1 | inactive | inactive | – | inactive | inactive | inactive | inactive | inactive | inactive | inactive | – | inactive | inactive | inactive | – | inactive | inactive | – | – | –
CC(C)C(=O)OCC(C)(C)C(O)C(C)C (stereo unspecified) | inactive | inactive | – | inactive | inactive | inactive | inactive | inactive | inactive | – | inactive | – | inactive | inactive | inactive | inactive | inactive | inactive | inactive | –
CC(=O)O[C@@H]1C(=O)O[C@@H]2[C@H]1OC(=O)[C@@H]2OC(C)=O | inactive | – | inactive | inactive | – | inactive | inactive | inactive | inactive | inactive | 756 nM (active) | inactive | inactive | inactive | inactive | – | inactive | inactive | inactive | inactive
